Methyltransferases – Primary Screen for Target Class Profiling of Small Molecule Inhibitors of Methyltransferases; purified enzyme, MTase-Glo SAH luminescence; stronger effect = lower value; calls only at 40 µM; hit rate 3.9% among 25,000; AID 1745853, 2022; call rule not given here
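Each enzyme was reacted with SAM and its substrate, with compounds tested once at 40 uM; SAH formed was read by MTase-Glo luminescence.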
Numbers without * were called inactive; i = inactive; + = active, no number; ! = a repeat was not active. Only a selection was taken, and hits are over-represented in it overall. % is scaled to controls: 0 for no effect and ±100 for the full control effect.

SMILES	Methyltransferases
COCCNC(=O)N1CCCC(CNC(=O)c2cccc3ccccc23)C1 (stereo not drawn)	i
COc1ccc(Cl)cc1Nc1ncncc1-c1nc(-c2ccccc2)no1	i
Cc1ccc(CN2C(=O)c3cc4sccc4n3CC2(C)C(=O)NC2CCCCC2C)cc1 (stereo not drawn)	i
Cc1ccc(Cn2c(=O)c3ccccc3n3c(CCC(=O)N4CCC(N5CCCCC5)CC4)nnc23)cc1	+
C[C@@H]1O[C@@H](OC[C@H]2O[C@@H](OCc3ccccc3)[C@H](O)[C@@H](O)[C@@H]2O)[C@H](O)[C@H](O)[C@H]1O	+
C=C(C(=O)O)[C@@H]1CC[C@H](C)[C@@H]2CC(=O)C(C)=C2C1	+
COC1C=C(C)C(O)(CO)C2(C)CCCC(C)(C)C12 (stereo not drawn)	+
Clc1ccc(-c2cnc3n2C[C@H](CNC2CCCC2)OC3)cc1	i
CCCn1c(=O)c2ccc(Cl)cc2n2c(=O)n(CC(=O)Nc3cc(F)ccc3F)nc12	i
CC(C)N1CC[C@@H]2[C@H]1C(=O)NC[C@H](CCC(=O)NCc1ccc(F)cc1)N2C	i
O=C(Nc1cnc(Cl)nc1)c1ccc(F)c(F)c1	i
CCOc1cc(OCC)c2c(-c3ccccc3)cc(=O)oc2c1	+
Cc1ccc(NC(=O)CSc2nnc3n(C)c(=O)c4ccc(C(=O)NC5CCCC5)cc4n23)cc1	i
Cc1noc2c(Nc3ccc(C(N)=O)cc3)cc(-c3ccsc3)nc12	i
CS(=O)(=O)N1CCC(OC2CCN(C(=O)Nc3ccccc3C(F)(F)F)CC2)CC1	i
COc1ncccc1-c1nc(-c2c(C)noc2C)cc2cc(CN(C)C)oc12	i
CCCn1c(=O)oc2cc(NS(=O)(=O)c3ccc4c(c3)n(C)c(=O)n4C)ccc21	i
CN(C)CCC=C1c2ccccc2CCc2ccccc21	+
CC(C)n1nc(OC(C)(C)C(=O)Nc2ccccn2)c2cc(CN3CCOCC3)ccc21	i
COc1ccc(CCN(C)CCc2ccc(OC)c(OC)c2)cc1OC	i
CCCNC(=O)NCCc1ncc(C)n1CC1CC1	i
COc1ccc(CCNC(=O)CCc2nnc3n(CCCOC(C)C)c(=O)c4ccccc4n23)cc1OC	i
COc1ccc(/C=C/C(=O)Nc2ccccc2C(=O)O)cc1OC	i
CN(C)C(=O)CNC(=O)c1cccc(S(=O)(=O)NCCn2ccnc2)c1	i
CC(C)C1c2cccn2CCN1C(=O)Nc1ccc(Br)cc1F (stereo not drawn)	i
SMILES	Methyltransferases
COc1ccccc1CNC(=O)C1(C)Cn2cnc(C(=O)NC3CCCCC3)c2C(=O)N1C1CC1 (stereo not drawn)	i
C=C1C(=O)OC2/C=C(\C)CC/C=C(\C(=O)O)CC/C=C(\C)CCC12 (stereo not drawn)	i
N#C/C(=C1\Nc2ccccc2S1)c1ccnc(NCCc2cccnc2)n1	+
O=c1[nH]ccc2nc(-c3ccc(CN4CCC(c5nc(-c6ccccn6)n[nH]5)CC4)cc3)c(-c3ccccc3)cc12	+
Cc1cc(NC(=O)NCCN2CCC(O)(Cc3ccccc3)CC2)c2ccccc2n1	+
O=C(CCc1nnc2n(Cc3ccc(F)cc3)c(=O)c3ccccc3n12)NCCN1CCOCC1	i
CCOC(=O)c1cnc2ccc(C)cc2c1Nc1cccc(C)c1	i
Cc1ccc(CCN2C(=O)c3cc4ccccc4n3CC2(C)C(=O)NCCC(C)C)cc1 (stereo not drawn)	i
O=C(C1CCCC1)N1CCCC(c2nn[nH]n2)C1 (stereo not drawn)	i
CC(C)Cn1c(=O)c2cc(F)ccc2n2c(SCC(=O)Nc3ccccc3Cl)nnc12	i
CC1(C(=O)NC2CCCC2)Cn2c(ccc2-c2ccco2)C(=O)N1Cc1cccs1 (stereo not drawn)	i
COCCCNc1nc2c(S(=O)(=O)c3ccccc3)nnn2c2ccccc12	i
COc1ccc(CCNC(=O)CCc2nnc3n(CCC(C)C)c(=O)c4ccccc4n23)cc1OC	i
CCOCCCN1C(=O)c2cc3c(OC)ccc(OC)c3n2CC1(C)C(=O)NC1CCCCCC1 (stereo not drawn)	i
CCC/C=C/C(=O)O[C@H]1CC(C)(C)CC2[C@@]13[C@H](O)C[C@]1(C)[C@@]2(CCC2[C@@]4(C)CC[C@H](O[C@@H]5O[C@H](C(=O)O)[C@@H](O)[C@H](O[C@@H]6O[C@H](CO)[C@H](O)[C@H](O)[C@H]6O[C@@H]6O[C@@H](C)[C@H](O)[C@@H](O)[C@H]6O[C@@H]6OC[C@](O)(CO)[C@H]6O)[C@H]5O[C@@H]5O[C@H](CO)[C@H](O)[C@H](O)[C@H]5O)C(C)(C)C4CC[C@]21C)O[C@H]3O (stereo partly drawn)	i
COc1ccc(Cn2c3c(c(=O)n2Cc2ccccc2)CCN(C(=O)CCc2cccnc2)C3)cc1	i
C=C1C(=O)O[C@@H]2/C=C(\CO)CC/C=C(/C=O)C[C@@H](O)[C@@H]12	+
O=C(CCn1ccn2nc3c(c2c1=O)CCCC3)N1CCSCC1	i
CCCn1c(=O)c2cc(F)ccc2n2c(SCC(=O)Nc3cc(F)ccc3F)nnc12	i
COc1ccc2cc3n(c2c1)CC(C)(C(=O)NCC1CCCO1)N(CC(C)c1ccccc1)C3=O (stereo not drawn)	i
COC(=O)c1ccc(O[C@@H]2O[C@H](CO)[C@@H](O)[C@H](O)[C@H]2O)c(OC)c1	i
CN(Cc1cccs1)c1ncnc2ccc(-c3ccc4c(c3)OCO4)cc12	+
O=C([C@@H]1CCCN(c2ccc3[nH]c(C4(n5cc(Cl)cn5)CC4)nc3n2)C1)N1CCCC1	+
CCCn1c(=O)c2ccc(C(=O)NC(C)CC)cc2n2c(=O)n(CC(=O)Nc3ccc(F)cc3)nc12 (stereo not drawn)	i
CNc1nccnc1-c1cccc(CN2CCOCC2)c1	i
SMILES	Methyltransferases
C=C1C(=O)OC2C1CCC1(C)C(O)CCC(=C)C21 (stereo not drawn)	+
C=CCc1ccc(O[C@@H]2O[C@H](CO[C@@H]3O[C@@H](C)[C@H](O)[C@@H](O)[C@H]3O)[C@@H](O)[C@H](O)[C@H]2O)cc1	i
COCc1nc(-c2ccc(OC3CN(C(=O)NCc4ccc(OC)cc4)C3)cc2)no1	i
CCCn1c(=O)c2ccc(Cl)cc2n2c(=O)n(CC(=O)c3c(C)[nH]c4ccccc34)nc12	i
CN(C)c1ccc(/C=C2\C(=O)Nc3ccccc32)cc1	+
CCCn1c(=O)c2ccccc2n2c(SCC(=O)Nc3ccc(OC)cc3)nnc12	i
COc1cc(O)cc(/C=C/c2cccc(O)c2)c1	i
C=C[C@@](C)(O)CC/C=C(\C)C(=O)O[C@@H]1[C@@H]2O[C@]2(C)[C@H]2[C@H](O[C@@H]3O[C@H](CO)[C@@H](O)[C@H](O)[C@H]3O)OC=C[C@@]12O	i
CCCn1c(=O)c2cc(Cl)ccc2n2c(=O)n(CC(=O)Nc3ccc(C)cc3Cl)nc12	i
O=C(O)COCCN1CCN([C@H](c2ccccc2)c2ccc(Cl)cc2)CC1	i
CC(=O)Nc1ccc(Nc2nc3c(S(=O)(=O)c4ccc(C)cc4)nnn3c3ccc(Cl)cc23)cc1	i
CC[C@H]1CN(C(=O)N2CCOCC2)CC[C@H]1CC(=O)NCCOC	i
C=C1CCC2C(C)(C)CCC[C@]2(C)[C@H]1C/C=C(\CO)C(=O)C(=O)O (stereo partly drawn)	i
NCC(CNc1nc(Nc2cccc(NC(=O)N3CCCC3)c2)ncc1I)C(=O)c1cccs1 (stereo not drawn)	+
COc1ccc(OC)c(CNC(=O)c2cc3n(n2)CC(C)(C(=O)NC2CCCCCC2)N(C)C3=O)c1 (stereo not drawn)	i

Source: PubChem
